PubChem BioAssay (Tox21)
Where “and” joins values, the source holds several entries; their conditions need not be identical. Equal values may be shown once. Results filed as inconclusive are left out. Where a call stands in place of a potency, no number is given. Values without a mark were called inactive. Calls of active or inactive are those of the source. Unless noted, calls follow the shape of the dose curve; as a rule, active = well fitted curve in the direction sought with a large enough effect in the repeat runs; inconclusive = weak or mixed curves; inactive = no such curve, though single readings can be large; an effect the other way counts as inactive or inconclusive.

Columns and labels:
[1] = biological target: Luciferin 4-monooxygenase (Photinus pyralis) (UniProt P08659); assay: qHTS assay to identify small molecule inhibitors of firefly luciferase (AID 1224835); also: nearly all actives have a fitted effect of over 25% in size; also: potency is read from the fitted curve at half-maximal effect; as to activity change, negative = inhibition: series mostly up to about 120 µM
Method in brief: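 Quantitative HTS format; KM concentrations of both substrates. Purified P. pyralis FLuc activity quantified from luminescence images.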

[2] = qHTS assay to identify small molecule agonists of the constitutive androstane receptor (CAR) signaling pathway - cell viability counter screen (AID 1224836); also: nearly all actives have a fitted effect of over 45% in size; also: potency is read from the fitted curve at half-maximal effect; as to viability change, negative = cytotoxic: series mostly up to about 92 µM
Method in brief: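 Viability read-out: CellTiter-Fluor fluorescence after 23 h compound exposure at 37 C/5% CO2 in double-stable HepG2-CYP2B6-hCAR cells, with PK11195 present at 0.75 uM final; compounds tested in 15-point titration.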

[3] = qHTS assay to identify small molecule antagonists of the constitutive androstane receptor (CAR) signaling pathway - cell viability counter screen (AID 1224837); also: nearly all actives have a fitted effect of over 45% in size; also: potency is read from the fitted curve at half-maximal effect; as to activity change, negative = cytotoxicity: series mostly up to about 92 µM
Method in brief: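 Fluorescence from CellTiter-Fluor served as the viability signal. Human hepatoma HepG2 cells stably bearing hCAR and CYP2B6-2.2kb received compound plus CITCO (50 nM final) for 23 hr.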

[4] = biological target: Nuclear receptor subfamily 1 group I member 3 (Homo sapiens) (UniProt Q14994); assay: qHTS assay to identify small molecule antagonists of the constitutive androstane receptor (CAR) signaling pathway (AID 1224838);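 also: HepG2 cells stably expressing hCAR with CYP2B6 luciferase reporter stimulated by CITCO; nearly all actives have a fitted effect of over 40% in size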; also: potency is read from the fitted curve at half-maximal effect
Method in brief: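 Quantitative HTS in double-stable HepG2-CYP2B6-hCAR cells. After 4 h plating, cells get compound (15 concentrations) and CITCO at 50 nM final, incubate 24 h at 37 C, then ONE-Glo luminescence is read.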

[5] = biological target: Nuclear receptor subfamily 1 group I member 3 (Homo sapiens) (UniProt Q14994); assay: qHTS assay to identify small molecule agonists of the constitutive androstane receptor (CAR) signaling pathway (AID 1224839);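 also: HepG2 cells stably carrying human CAR and a CYP2B6 luciferase reporter; series mostly up to about 92 µM; nearly all actives have a fitted effect of over 15% in size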
Method in brief: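 Luminescence read-out (ONE-Glo, 30 min, room temperature) from double-stable HepG2-CYP2B6-hCAR cells exposed 24 h to 15-point compound series in presence of 0.75 uM PK11195 final.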

[6] = qHTS assay to identify small molecule antagonists of the estrogen related receptor signaling pathway with the pleiotropic PPARgamma coactivator (PGC) from Tox21 10K library - cell viability counter screen (AID 1224840; active = well fitted cell-killing curve with a large enough effect in the repeat runs, not every such curve was filed as active; also: nearly all actives have a fitted effect of over 40% in size; also: potency is read from the fitted curve at half-maximal effect)
Method in brief: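 Compounds in DMSO, alongside positive and negative controls, were pinned onto PGC/ERR cells (2,000 per well). Exposure lasted 17.5 hours at 37 C, followed by a 30-minute CellTiter-Fluor incubation and fluorescence reading.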

[7] = qHTS assay to identify small molecule agonists of the estrogen related receptor signaling pathway with the pleiotropic PPARgamma coactivator (PGC) from Tox21 10K library (AID 1224842); also: nearly all actives have a fitted effect of over 15% in size
Method in brief: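 PGC/ERR reporter cells (NTP line) were seeded 2,000 per well, rested 6 h at 37 C/5% CO2, then pin-dosed with compounds in DMSO for 18 h at 37 C; luciferase read by One-Glo luminescence after 30 min at room temperature.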

[8] = biological target: Thyrotropin receptor (Homo sapiens) (UniProt P16473); assay: qHTS assay to identify small molecule agonists of the thyroid stimulating hormone receptor (TSHR) signaling pathway (AID 1224843; calls by dose curve; also: nearly all actives have a fitted effect of over 45% in size)
Method in brief: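 Cell line HEK293 with TSHR; density 800/well. Exposure 30 min RT. Readout HTRF cAMP (cAMP-d2/anti-cAMP-cryptate), 1 h RT before reading.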

[9] = qHTS assay to identify small molecule agonists of the hypoxia (HIF-1) signaling pathway - cell viability counter screen (AID 1224844; calls by dose curve; also: nearly all actives have a fitted effect of over 50% in size)
Method in brief: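 Luminescent ATP content (CellTiter-Glo, 30 min, room temperature) served as the viability measure in HRE-bla ME-180 cells exposed to compounds for 17 hrs in low-serum medium (0.5% dialyzed FBS).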

[10] = qHTS assay to identify small molecule antagonists of the estrogen related receptor signaling pathway with the pleiotropic PPARgamma coactivator (PGC) from Tox21 10K library (AID 1224841; call rule not given here; also: actives are mostly falling curves and most rising ones were filed inactive; nearly all actives have a fitted effect of over 50% in size; also: potency is read from the fitted curve at half-maximal effect; as to activity, negative = inhibition: series mostly up to about 92 µM)
Method in brief: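 Compound exposure ran 18 hours at 37 C in PGC/ERR cells (2,000/well) that had first rested 6 hours in a 37 C/5% CO2 incubator. Luciferase activity was then detected with One-Glo after a 30-minute room-temperature step.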

Sequence of Thyrotropin receptor (Homo sapiens) (P16473 whole entry, looked up): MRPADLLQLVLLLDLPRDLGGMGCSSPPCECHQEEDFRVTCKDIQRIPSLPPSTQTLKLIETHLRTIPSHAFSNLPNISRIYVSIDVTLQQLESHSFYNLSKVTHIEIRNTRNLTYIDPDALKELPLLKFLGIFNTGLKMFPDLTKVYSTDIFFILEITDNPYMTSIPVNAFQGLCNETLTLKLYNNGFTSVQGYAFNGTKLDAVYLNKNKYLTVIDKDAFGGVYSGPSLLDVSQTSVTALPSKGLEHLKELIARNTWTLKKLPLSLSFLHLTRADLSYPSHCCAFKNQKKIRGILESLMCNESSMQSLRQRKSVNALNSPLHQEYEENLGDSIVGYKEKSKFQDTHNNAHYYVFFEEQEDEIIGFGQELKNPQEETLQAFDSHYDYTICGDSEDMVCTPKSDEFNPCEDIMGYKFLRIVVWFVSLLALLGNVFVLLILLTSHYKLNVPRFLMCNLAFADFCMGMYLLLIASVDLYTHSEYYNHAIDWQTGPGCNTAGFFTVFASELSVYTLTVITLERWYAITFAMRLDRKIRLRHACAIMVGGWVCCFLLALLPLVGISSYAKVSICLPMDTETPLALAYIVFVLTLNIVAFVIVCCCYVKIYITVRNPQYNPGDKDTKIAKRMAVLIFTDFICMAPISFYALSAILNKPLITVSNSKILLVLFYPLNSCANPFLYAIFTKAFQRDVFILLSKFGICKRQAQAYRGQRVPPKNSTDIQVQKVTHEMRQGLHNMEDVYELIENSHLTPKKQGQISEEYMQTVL
Sequence of Nuclear receptor subfamily 1 group I member 3 (Homo sapiens) (Q14994 whole entry, looked up): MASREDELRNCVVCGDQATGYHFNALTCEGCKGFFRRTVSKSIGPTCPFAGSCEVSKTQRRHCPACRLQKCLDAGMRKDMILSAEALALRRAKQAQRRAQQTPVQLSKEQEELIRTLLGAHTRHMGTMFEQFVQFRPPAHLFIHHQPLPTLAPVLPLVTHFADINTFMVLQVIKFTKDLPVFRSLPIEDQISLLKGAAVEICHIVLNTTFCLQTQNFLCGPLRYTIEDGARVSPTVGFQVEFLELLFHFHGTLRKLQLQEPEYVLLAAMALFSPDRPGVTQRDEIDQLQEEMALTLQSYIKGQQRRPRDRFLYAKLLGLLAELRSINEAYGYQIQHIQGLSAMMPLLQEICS
Sequence of Luciferin 4-monooxygenase (Photinus pyralis) (P08659 whole entry, looked up): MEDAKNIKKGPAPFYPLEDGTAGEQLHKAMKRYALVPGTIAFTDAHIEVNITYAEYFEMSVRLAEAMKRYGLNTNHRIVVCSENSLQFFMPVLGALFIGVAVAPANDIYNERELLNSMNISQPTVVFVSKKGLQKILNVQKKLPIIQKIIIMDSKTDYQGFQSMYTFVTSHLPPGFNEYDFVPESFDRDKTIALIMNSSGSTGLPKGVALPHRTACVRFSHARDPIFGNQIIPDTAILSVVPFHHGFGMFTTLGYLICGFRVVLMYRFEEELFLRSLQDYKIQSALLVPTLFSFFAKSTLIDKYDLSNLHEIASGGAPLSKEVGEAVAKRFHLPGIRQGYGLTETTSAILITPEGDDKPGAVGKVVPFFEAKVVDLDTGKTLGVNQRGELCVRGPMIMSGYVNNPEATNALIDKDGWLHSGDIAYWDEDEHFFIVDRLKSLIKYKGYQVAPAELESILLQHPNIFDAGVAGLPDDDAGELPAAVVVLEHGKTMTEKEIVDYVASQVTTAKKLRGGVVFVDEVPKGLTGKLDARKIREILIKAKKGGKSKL

In the case of `c1cc(CCCc2ccncc2)ccn1`, the Potency [1] is reported as “inactive”, the Potency [2] is reported as “inactive” and the Potency [3] is reported as “inactive”. The Potency [4] was “inactive”, the Potency [5] was “inactive” and the Potency [6] was “inactive”. The Potency [7] was “inactive”, the Potency [8] was “inactive” and the Potency [9] was “inactive”.
For `O=C1C(O)=C(O)C(=O)C(O)=C1O`, the Potency [1] was “inactive”, the Potency [2] was “inactive” and the Potency [3] was “inactive”. For the same molecule, the Potency [4] was “inactive”, the Potency [5] was “inactive” and the Potency [6] was “inactive”. For the same molecule, the Potency [8] was “inactive” and the Potency [9] was “inactive”.
With `CC(=O)c1ccc2c(c1)N(CCCN(C)C)c1ccccc1S2` the Potency [1] was “inactive”, the Potency [2] was “inactive” and the Potency [3] was “inactive”. For the same molecule, the Potency [4] was “inactive”, the Potency [5] was “inactive” and the Potency [6] was “inactive”. The Potency [8] was “inactive” and the Potency [9] was “inactive”.
With `C=CC(=O)OCCOCCOCCOCCOC(=O)C=C` the Potency [1] was “inactive”, the Potency [2] was 54.8 µM (active) and 60.6 µM (active) and the Potency [3] was 48.8 µM (active) and 54 µM (active). For the same molecule, the Potency [4] was 61.4 µM (active), the Potency [5] was “inactive” and the Potency [6] was 27.4 µM (active) and 27.1 µM (active). The Potency [8] was “inactive”.
For `Cc1ncc(CO)c(C=O)c1O`, the Potency [1] was “inactive”, the Potency [2] was “inactive” and the Potency [3] was “inactive”. The Potency [4] was “inactive”, the Potency [5] was “inactive” and the Potency [6] was “inactive”. For the same molecule, the Potency [10] was “inactive”, the Potency [7] was “inactive” and the Potency [8] was “inactive”. The Potency [9] was “inactive”.
With `CC(C)Nc1ccc(NC(C)C)c2c1C(=O)c1ccccc1C2=O` the Potency [1] was 33 µM (active), the Potency [2] was “inactive” and the Potency [3] was “inactive”. For the same molecule, the Potency [4] was “inactive” and the Potency [5] was “inactive”.
For `CCCCCCCCCCCc1ccccc1`, the Potency [1] was “inactive”, the Potency [2] was “inactive” and the Potency [3] was “inactive”. The Potency [4] was “inactive”, the Potency [5] was “inactive” and the Potency [6] was “inactive”. For the same molecule, the Potency [8] was “inactive” and the Potency [9] was “inactive”.
With `O=C1CCCCCCCCCCCC(=O)OCCO1` the Potency [1] was “inactive”, the Potency [2] was “inactive” and the Potency [3] was “inactive”. The Potency [4] was “inactive”, the Potency [5] was “inactive” and the Potency [6] was “inactive”. The Potency [10] was “inactive”, the Potency [7] was “inactive” and the Potency [9] was “inactive”.
With `CN(C)c1ccc(C(c2ccccc2)c2ccc(N(C)C)cc2)cc1` the Potency [1] was “inactive”, the Potency [2] was “inactive” and the Potency [3] was “inactive”. For the same molecule, the Potency [4] was “inactive”, the Potency [5] was “inactive” and the Potency [6] was “inactive”. The Potency [10] was 27.3 µM (active), the Potency [7] was “inactive” and the Potency [8] was “inactive”. The Potency [9] was “inactive”.
In the case of `Cc1c(N)cccc1[N+](=O)[O-]`, the Potency [1] is reported as “inactive”, the Potency [2] is reported as “inactive” and the Potency [3] is reported as “inactive”. For the same molecule, the Potency [4] was “inactive”, the Potency [5] was “inactive” and the Potency [6] was “inactive”. The Potency [10] was “inactive”, the Potency [7] was “inactive” and the Potency [8] was “inactive”. For the same molecule, the Potency [9] was “inactive”.
For `Nc1cccc(S(=O)(=O)c2cccc(N)c2)c1`, the Potency [1] was “inactive”, the Potency [2] was “inactive” and the Potency [3] was “inactive”. The Potency [4] was “inactive”, the Potency [5] was “inactive” and the Potency [6] was “inactive”. The Potency [10] was “inactive”, the Potency [7] was “inactive” and the Potency [8] was “inactive”. For the same molecule, the Potency [9] was “inactive”.
For `CCCCC/C=C\C/C=C\CCCCCCCC(=O)NC(C)c1ccccc1` (stereo not drawn), the Potency [1] was “inactive”, the Potency [2] was “inactive” and the Potency [3] was “inactive”. For the same molecule, the Potency [4] was “inactive”, the Potency [5] was “inactive” and the Potency [6] was “inactive”. For the same molecule, the Potency [7] was “inactive”, the Potency [8] was “inactive” and the Potency [9] was “inactive”.
With `COc1ccc(C)cc1[N+](=O)[O-]` the Potency [1] was “inactive”, the Potency [2] was “inactive” and the Potency [3] was “inactive”. For the same molecule, the Potency [4] was “inactive”, the Potency [6] was “inactive” and the Potency [10] was “inactive”. For the same molecule, the Potency [7] was “inactive”, the Potency [8] was “inactive” and the Potency [9] was “inactive”.
For `CN(C)c1ccc(CCO)cc1`, the Potency [1] was “inactive”, the Potency [2] was “inactive” and the Potency [3] was “inactive”. The Potency [4] was 27.1 µM (active), the Potency [6] was “inactive” and the Potency [8] was “inactive”. For the same molecule, the Potency [9] was “inactive”.
In the case of `C[C@H]1C[C@H]2[C@@H]3CCC4=CC(=O)C=C[C@]4(C)[C@@]3(Cl)[C@@H](O)C[C@]2(C)[C@@]1(O)C(=O)CO`, the Potency [1] is reported as “inactive”, the Potency [2] is reported as “inactive” and the Potency [3] is reported as “inactive”. The Potency [4] was “inactive”, the Potency [6] was “inactive” and the Potency [7] was “inactive”. For the same molecule, the Potency [8] was “inactive”.
In the case of `CC(C)=CCC/C(C)=C/CC/C(C)=C/CO`, the Potency [1] is reported as “inactive”, the Potency [2] is reported as “inactive” and the Potency [3] is reported as “inactive”. The Potency [4] was “inactive”, the Potency [6] was “inactive” and the Potency [8] was “inactive”. For the same molecule, the Potency [9] was “inactive”.
In the case of `CC1=CC[C@H](C(C)C)C=C1`, the Potency [1] is reported as “inactive”, the Potency [2] is reported as “inactive” and the Potency [3] is reported as “inactive”. The Potency [4] was “inactive”, the Potency [5] was “inactive” and the Potency [6] was “inactive”. The Potency [9] was “inactive”.
In the case of `CCCCCCCCCc1ccc(OCCOCCO)cc1`, the Potency [1] is reported as “inactive”, the Potency [2] is reported as 6.44 µM (active) and the Potency [3] is reported as 5.74 µM (active). The Potency [4] was “inactive”, the Potency [5] was “inactive” and the Potency [6] was 10.2 µM (active). The Potency [9] was “inactive”.
`O=C(O)CNCC(=O)O` gave an activity change, negative = inhibition [1] of 2.59% [at 10.5 µM], a viability change, negative = cytotoxic [2] of 4.87% [at 8.39 µM] and an activity change, negative = cytotoxicity [3] of 2.11% [at 8.39 µM]. It also gave an activity, negative = inhibition [4] of 15.5% [at 8.39 µM], a viability change, negative = cytotoxic [6] of 0.614% [at 8.39 µM] and an activation [8] of 4.36% [at 8.39 µM]. For the same molecule, the activity change, negative = cytotoxicity [9] was -0.223% [at 6.97 µM].
In the case of `CCN(CC)CCOC(=O)C(c1ccccc1)C1CCCCC1` (stereo not drawn), the Potency [1] is reported as “inactive”, the Potency [2] is reported as “inactive” and the Potency [3] is reported as “inactive”. The Potency [4] was “inactive”, the Potency [5] was “inactive” and the Potency [9] was “inactive”.
With `CCN(CC)c1ccc2c(-c3ccccc3C(=O)O)c3ccc(=[N+](CC)CC)cc-3oc2c1` the Potency [1] was 11.2 µM (active), the Potency [2] was 7.7 µM (active) and the Potency [3] was 7.7 µM (active). The Potency [4] was “inactive”, the Potency [6] was 17.2 µM (active) and the Potency [10] was 43.3 µM (active). For the same molecule, the Potency [7] was “inactive”.
Work on `C/C=C/C(=O)CC` yielded an activity change, negative = inhibition [1] of 3.1% [at 23.6 µM], a viability change, negative = cytotoxic [2] of 4.38% [at 19 µM] and an activity change, negative = cytotoxicity [3] of 0.0894% [at 19 µM]. For the same molecule, the activity, negative = inhibition [4] was -5.29% [at 19 µM], the viability change, negative = cytotoxic [6] was 7.3% [at 19 µM] and the activation [8] was -10.5% [at 19 µM]. The activity change, negative = cytotoxicity [9] was -6.33% [at 15.8 µM].
With `CC(=O)OC[C@H]1O[C@@H](n2ncc(=O)[nH]c2=O)[C@H](OC(C)=O)[C@@H]1OC(C)=O` the Potency [1] was “inactive”, the Potency [2] was “inactive” and the Potency [3] was “inactive”. For the same molecule, the Potency [4] was “inactive”, the Potency [6] was “inactive” and the Potency [8] was “inactive”. The Potency [9] was “inactive”.
In the case of `CCCCC1=NC2(CCCC2)C(=O)N1Cc1ccc(-c2ccccc2-c2nn[nH]n2)cc1`, the Potency [1] is reported as “inactive”, the Potency [2] is reported as “inactive” and the Potency [3] is reported as “inactive”. For the same molecule, the Potency [4] was “inactive”, the Potency [5] was “inactive” and the Potency [6] was “inactive”. For the same molecule, the Potency [9] was “inactive”.
